Assay results as given in publication PMC7862700, “An all-to-all approach to the identification of sequence-specific readers for epigenetic DNA modifications on cytosine”.

Biological target: T1, SPDEF (Homo sapiens, UniProt O95238 1-335)
T1 sequence: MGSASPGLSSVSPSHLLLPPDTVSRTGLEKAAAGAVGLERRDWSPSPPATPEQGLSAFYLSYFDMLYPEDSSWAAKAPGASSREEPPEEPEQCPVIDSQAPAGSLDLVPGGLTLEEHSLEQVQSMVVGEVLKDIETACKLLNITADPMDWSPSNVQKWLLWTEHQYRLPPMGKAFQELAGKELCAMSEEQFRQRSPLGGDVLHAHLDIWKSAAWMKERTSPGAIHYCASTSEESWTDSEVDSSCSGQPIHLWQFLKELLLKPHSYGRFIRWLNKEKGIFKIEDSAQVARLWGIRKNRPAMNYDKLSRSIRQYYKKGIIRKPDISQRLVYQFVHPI
Experiment: DAPPL (digital affinity profiling via proximity ligation, sequencing); 10 mM Tris-HCl pH 7.5, 50 mM NaCl, 1 mM DTT, 4% glycerol, room temperature, 30 min; GST-TFs on glutathione beads, 16-mer random dsDNA library, 0.1% formaldehyde crosslink after washing; high values mean tight binding
Conditions: protein: recombinant; tags: N-terminal GST; dsDNA, one strand shown
Procedure, shortened: (§1)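 The binding signal reported is, for every hexamer, its read frequency for a factor over its read frequency for the tag-only sample. Reads came from pools of yeast-expressed, GST-fused human transcription factors on glutathione beads, barcoded with DNA and mixed with that sample, which were incubated with 200 nmole of a random double-stranded 16-mer DNA library in Tris/NaCl/DTT/glycerol buffer at room temperature for 30 min. After washing, the pools were crosslinked with 0.1% formaldehyde, proximity-ligated with BsaI/T4 ligase for 1 h at 37 °C, PCR-amplified and sequenced on an Illumina NextSeq500.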

Sequence | binding signal
GTCACA | 1.08 fold enrichment (6-mer frequency, TF over GST control)
ATGGGT | 1.42 fold enrichment (6-mer frequency, TF over GST control)
GTTTGA | 1.11 fold enrichment (6-mer frequency, TF over GST control)
ATTGGG | 1.19 fold enrichment (6-mer frequency, TF over GST control)
CGTCCC | 1.35 fold enrichment (6-mer frequency, TF over GST control)
GCTCTG | 1.06 fold enrichment (6-mer frequency, TF over GST control)
TTCCCT | 1.47 fold enrichment (6-mer frequency, TF over GST control)
CCGGCC | 1.38 fold enrichment (6-mer frequency, TF over GST control)
TTCTTG | 1.28 fold enrichment (6-mer frequency, TF over GST control)
TGTTTG | 1.25 fold enrichment (6-mer frequency, TF over GST control)
ATTGCC | 1.18 fold enrichment (6-mer frequency, TF over GST control)
ACGCCC | 1.07 fold enrichment (6-mer frequency, TF over GST control)
CACTCC | 1.2 fold enrichment (6-mer frequency, TF over GST control)
AAAAAA | 1.21 fold enrichment (6-mer frequency, TF over GST control)
CAGGAA | 1.53 fold enrichment (6-mer frequency, TF over GST control)
GCCCGC | 1.04 fold enrichment (6-mer frequency, TF over GST control)
TACGTC | 1.33 fold enrichment (6-mer frequency, TF over GST control)
TAATCC | 1.44 fold enrichment (6-mer frequency, TF over GST control)
GCGGAA | 1.22 fold enrichment (6-mer frequency, TF over GST control)
TGATGT | 1.26 fold enrichment (6-mer frequency, TF over GST control)

Sequence | binding signal
CCGACA | 1.27 fold enrichment (6-mer frequency, TF over GST control)
CGGAAG | 3.02 fold enrichment (6-mer frequency, TF over GST control)
TTTAAT | 1.17 fold enrichment (6-mer frequency, TF over GST control)
GGAACA | 1.15 fold enrichment (6-mer frequency, TF over GST control)
TGATAT | 1.18 fold enrichment (6-mer frequency, TF over GST control)
CTTGTC | 1.35 fold enrichment (6-mer frequency, TF over GST control)
ATACGC | 1.2 fold enrichment (6-mer frequency, TF over GST control)
TGACGA | 1 fold enrichment (6-mer frequency, TF over GST control)
CCGCAA | 1.36 fold enrichment (6-mer frequency, TF over GST control)
ACCCCC | 1.1 fold enrichment (6-mer frequency, TF over GST control)
TCAAAT | 1.11 fold enrichment (6-mer frequency, TF over GST control)
GATTTG | 1.19 fold enrichment (6-mer frequency, TF over GST control)
CGTCAC | 1.21 fold enrichment (6-mer frequency, TF over GST control)
TTCGAG | 1.19 fold enrichment (6-mer frequency, TF over GST control)
GGTTTC | 1.55 fold enrichment (6-mer frequency, TF over GST control)
ACTGCG | 1.24 fold enrichment (6-mer frequency, TF over GST control)
ACTGAC | 1.18 fold enrichment (6-mer frequency, TF over GST control)
AAGTTG | 1.02 fold enrichment (6-mer frequency, TF over GST control)
CGCACT | 1.1 fold enrichment (6-mer frequency, TF over GST control)
ACATCG | 1.08 fold enrichment (6-mer frequency, TF over GST control)

Biological target: T2, ETV7 (Homo sapiens, UniProt Q9Y603 1-341)
T2 sequence: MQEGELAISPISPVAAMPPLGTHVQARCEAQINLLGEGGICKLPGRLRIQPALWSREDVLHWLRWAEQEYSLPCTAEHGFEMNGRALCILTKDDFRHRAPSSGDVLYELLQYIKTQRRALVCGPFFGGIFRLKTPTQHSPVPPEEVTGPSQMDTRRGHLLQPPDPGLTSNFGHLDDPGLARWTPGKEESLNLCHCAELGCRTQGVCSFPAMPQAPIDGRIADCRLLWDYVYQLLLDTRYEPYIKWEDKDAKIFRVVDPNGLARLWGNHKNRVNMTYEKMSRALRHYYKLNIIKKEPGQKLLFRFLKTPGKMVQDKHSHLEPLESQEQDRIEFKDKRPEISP
Experiment: as above
Conditions: protein: recombinant; tags: N-terminal GST; dsDNA, one strand shown
Procedure, shortened: as §1

Sequence | binding signal
GTCACA | 1.09 fold enrichment (6-mer frequency, TF over GST control)
ATGGGT | 1.41 fold enrichment (6-mer frequency, TF over GST control)
GTTTGA | 1.24 fold enrichment (6-mer frequency, TF over GST control)
ATTGGG | 1.11 fold enrichment (6-mer frequency, TF over GST control)
CGTCCC | 1.22 fold enrichment (6-mer frequency, TF over GST control)
GCTCTG | 1.17 fold enrichment (6-mer frequency, TF over GST control)
TTCCCT | 1.55 fold enrichment (6-mer frequency, TF over GST control)
CCGGCC | 1.16 fold enrichment (6-mer frequency, TF over GST control)
TTCTTG | 1.48 fold enrichment (6-mer frequency, TF over GST control)
TGTTTG | 1.39 fold enrichment (6-mer frequency, TF over GST control)
